{"source": "the OligoGym collection"}
{"target": "C8B", "assay": "pooled miR-30 sensor sort-seq; sequence = guide strand", "details": "shRNA"}
{"sequence": "TTACACACCTTCCTGTCTGTGC", "sensor-assay potency score (higher = more potent)": 0.539}
{"sequence": "TTCTACAGTTTGCTTCATCTGA", "sensor-assay potency score (higher = more potent)": -0.199}
{"sequence": "TTGACTTCCGCATGGTCTGTTG", "sensor-assay potency score (higher = more potent)": -0.312}
{"sequence": "TAACACAGTCTTCGACTTCCTT", "sensor-assay potency score (higher = more potent)": -0.392}
{"sequence": "TAACTCTCTGAAGGAACTCGTA", "sensor-assay potency score (higher = more potent)": -1.02}
{"sequence": "TAAAACCAAAACTGAAACCAGA", "sensor-assay potency score (higher = more potent)": -0.722}
{"sequence": "TTGTTGACTGCATTTGACCCAA", "sensor-assay potency score (higher = more potent)": -0.397}
{"sequence": "TTAACTTTGATGATGGCTGGGT", "sensor-assay potency score (higher = more potent)": 0.335}
{"sequence": "TAGTATGAGAGAATCGTTTGGT", "sensor-assay potency score (higher = more potent)": 0.49}
{"sequence": "TAAGAGTATAATCTCCTCTCTC", "sensor-assay potency score (higher = more potent)": 0.0444}
{"sequence": "TTTAGTATGAGAGAATCGTTTG", "sensor-assay potency score (higher = more potent)": -0.791}
{"sequence": "TTCCTTCTGGAACTCCTCCAGT", "sensor-assay potency score (higher = more potent)": -0.414}
{"sequence": "TAATATAGTGTTTGCCTCGATC", "sensor-assay potency score (higher = more potent)": -0.751}
{"sequence": "TAGGGCTTCCTAAACCTCGTGT", "sensor-assay potency score (higher = more potent)": 0.733}
{"sequence": "TTTTAGTATGAGAGAATCGTTT", "sensor-assay potency score (higher = more potent)": -0.743}
{"sequence": "TTGTCAGAGAAGTTGCACGGTT", "sensor-assay potency score (higher = more potent)": -0.544}
{"sequence": "AACACAGTCTTCGACTTCCTTG", "sensor-assay potency score (higher = more potent)": -0.726}
{"sequence": "TTTATTTTAAACAGCTTGCATG", "sensor-assay potency score (higher = more potent)": -0.469}
{"sequence": "TAGCTTTCCACATTGTAGGGCT", "sensor-assay potency score (higher = more potent)": 0.376}
{"sequence": "TTTGCCTACAGACACACCCAGA", "sensor-assay potency score (higher = more potent)": -0.947}
{"target": "C8orf37", "assay": "pooled miR-30 sensor sort-seq; sequence = guide strand", "details": "shRNA"}
{"sequence": "ATATTGTGCATAACATTGCTTT", "sensor-assay potency score (higher = more potent)": -0.312}
{"sequence": "TTATAATACATGATCTTCCTTA", "sensor-assay potency score (higher = more potent)": 0.582}
{"sequence": "TAATTTGTGAAATTCTGGCATG", "sensor-assay potency score (higher = more potent)": -0.39}
{"sequence": "TTTAACTGCTACAAGTTGGGGA", "sensor-assay potency score (higher = more potent)": 0.583}
{"sequence": "TTGATGAGGTAAGATCAGCTAT", "sensor-assay potency score (higher = more potent)": -0.469}
{"sequence": "TCTTCTTTATCAACTTTGCTTT", "sensor-assay potency score (higher = more potent)": -0.627}
{"sequence": "TTGCTTTGAGTTGATGAGGTAA", "sensor-assay potency score (higher = more potent)": -0.541}
{"sequence": "TTAAATGTTTCTGTTGATCTGA", "sensor-assay potency score (higher = more potent)": 0.482}
{"sequence": "TTAATTTGTGAAATTCTGGCAT", "sensor-assay potency score (higher = more potent)": 0.766}
{"sequence": "TAAGACTGTCAAGATCATCTTC", "sensor-assay potency score (higher = more potent)": 0.587}
{"sequence": "TTCTTCTTTATCAACTTTGCTT", "sensor-assay potency score (higher = more potent)": -0.238}
{"sequence": "TACATGATCTTCCTTAGTCCAT", "sensor-assay potency score (higher = more potent)": -0.774}
{"target": "C8orf86", "assay": "pooled miR-30 sensor sort-seq; sequence = guide strand", "details": "shRNA"}
{"sequence": "TAATCAACTCCTCAGCTGGGAG", "sensor-assay potency score (higher = more potent)": -1.02}
{"sequence": "TTTCCTTCCCTTCTGTCCCAAA", "sensor-assay potency score (higher = more potent)": -1.07}
{"sequence": "TTGGCTCTTTGGAACTGCCTGT", "sensor-assay potency score (higher = more potent)": -0.109}
{"sequence": "TTGAAGAAACCACAGATGCGAG", "sensor-assay potency score (higher = more potent)": -0.899}
{"sequence": "TTTGTCTCTCTGTTCGCTGCTC", "sensor-assay potency score (higher = more potent)": -0.0258}
{"sequence": "ATTGCTTCTAATCAACTCCTCA", "sensor-assay potency score (higher = more potent)": 0.067}
{"sequence": "TTGCTTCTAATCAACTCCTCAG", "sensor-assay potency score (higher = more potent)": -0.327}
{"sequence": "TTGTCTCTCTGTTCGCTGCTCA", "sensor-assay potency score (higher = more potent)": 0.291}
